{
  "source": "the supplement of paper PMC8728848",
  "assay_in_all_cases": "glycan array binding signal (z-score within array); higher = stronger binding",
  "conditions_in_all_cases": "glycan notation: IUPAC condensed, linker removed",
  "key": {"[1]": {"molecular_target": "Fuc(a1-2)Gal(b1-3)GalNAc(a1-3)[Fuc(a1-2)]Gal(b1-4)GlcNAc", "summary_of_the_method": "(§1)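 Glycan array binding is given as a within-array Z-score, which can be read as non-binding when negative. The arrays, 3228 of them, came from the Consortium for Functional Glycomics database and were retained only where the protein sequence was available. Z-scores were averaged across arrays of the same protein sequence at different concentrations or buffers and across linkers.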"}, "[2]": {"molecular_target": "Fuc(a1-2)Gal(b1-3)GlcNAc(b1-3)[Gal(b1-4)GlcNAc(b1-6)]Gal(b1-4)Glc", "summary_of_the_method": "as §1"}, "[3]": {"molecular_target": "Fuc(a1-2)Gal(b1-4)GlcNAc(b1-6)GalNAc", "summary_of_the_method": "as §1"}, "[4]": {"molecular_target": "Fuc(a1-2)Gal3S(b1-4)GlcNAc", "summary_of_the_method": "as §1"}, "[5]": {"molecular_target": "Fuc(a1-2)[Gal(a1-3)]Gal", "summary_of_the_method": "as §1"}, "[6]": {"molecular_target": "Fuc(a1-2)[GalNAc(a1-3)]Gal(b1-3)GlcNAc", "summary_of_the_method": "as §1"}, "[7]": {"molecular_target": "Fuc(a1-4)GlcNAc", "summary_of_the_method": "as §1"}, "[8]": {"molecular_target": "Gal(a1-3)Gal(b1-3)GlcNAc(b1-6)GalNAc", "summary_of_the_method": "as §1"}, "[9]": {"molecular_target": "Gal(a1-3)Gal(b1-4)GlcNAc(b1-2)Man(a1-3)[Gal(a1-3)Gal(b1-4)GlcNAc(b1-2)Man(a1-6)]Man(b1-4)GlcNAc(b1-4)GlcNAc", "summary_of_the_method": "as §1"}, "[10]": {"molecular_target": "Gal(b1-3)GalNAc", "summary_of_the_method": "as §1"}, "[11]": {"molecular_target": "Gal(b1-3)GalNAc(a1-3)[Fuc(a1-2)]Gal(b1-4)Glc", "summary_of_the_method": "as §1"}, "[12]": {"molecular_target": "Gal(b1-3)GlcNAc(b1-2)Man(a1-3)[Gal(b1-3)GlcNAc(b1-2)Man(a1-6)]Man(b1-4)GlcNAc(b1-4)GlcNAc", "summary_of_the_method": "as §1"}, "[13]": {"molecular_target": "Gal(b1-3)GlcNAc(b1-2)[Gal(b1-3)GlcNAc(b1-6)]Man(a1-6)[Gal(b1-3)GlcNAc(b1-2)Man(a1-3)]Man(b1-4)GlcNAc(b1-4)GlcNAc", "summary_of_the_method": "as §1"}, "[14]": {"molecular_target": "Gal(b1-3)GlcNAc(b1-3)Gal(b1-3)GlcNAc", "summary_of_the_method": "as §1"}, "[15]": {"molecular_target": "Gal(b1-3)[GlcNAc(b1-6)]GalNAc", "summary_of_the_method": "as §1"}, "[16]": {"molecular_target": "Gal(b1-3)[Neu5Ac(a2-6)]GlcNAc(b1-4)Gal(b1-4)Glc", "summary_of_the_method": "as §1"}, "[17]": {"molecular_target": "Gal(b1-4)GlcNAc(b1-3)Gal(b1-3)GalNAc", "summary_of_the_method": "as §1"}, "[18]": {"molecular_target": "Gal(b1-4)GlcNAc(b1-3)Gal(b1-4)GlcNAc(b1-2)[Gal(b1-4)GlcNAc(b1-3)Gal(b1-4)GlcNAc(b1-6)]Man(a1-6)[Gal(b1-4)GlcNAc(b1-3)Gal(b1-4)GlcNAc(b1-2)Man(a1-3)]Man(b1-4)GlcNAc(b1-4)[Fuc(a1-6)]GlcNAc", "summary_of_the_method": "as §1"}, "[19]": {"molecular_target": "Gal(b1-4)GlcNAc(b1-3)Gal(b1-4)GlcNAc(b1-3)Gal(b1-4)GlcNAc(b1-2)Man(a1-3)[Gal(b1-4)GlcNAc(b1-3)Gal(b1-4)GlcNAc(b1-3)Gal(b1-4)GlcNAc(b1-2)Man(a1-6)]Man(b1-4)GlcNAc(b1-4)[Fuc(a1-6)]GlcNAc", "summary_of_the_method": "as §1"}, "[20]": {"molecular_target": "Gal(b1-4)GlcNAc(b1-3)Gal(b1-4)GlcNAc(b1-3)Gal(b1-4)GlcNAc(b1-2)[Gal(b1-4)GlcNAc(b1-3)Gal(b1-4)GlcNAc(b1-3)Gal(b1-4)GlcNAc(b1-6)]Man(a1-6)[Gal(b1-4)GlcNAc(b1-3)Gal(b1-4)GlcNAc(b1-3)Gal(b1-4)GlcNAc(b1-2)Man(a1-3)]Man(b1-4)GlcNAc(b1-4)[Fuc(a1-6)]GlcNAc", "summary_of_the_method": "as §1"}, "[21]": {"molecular_target": "Gal(b1-4)GlcNAc(b1-3)[Fuc(a1-3)GlcNAc(b1-6)]Gal(b1-4)Glc", "summary_of_the_method": "as §1"}, "[22]": {"molecular_target": "Gal(b1-4)GlcNAc(b1-6)GalNAc", "summary_of_the_method": "as §1"}, "[23]": {"molecular_target": "Gal(b1-4)GlcNAc(b1-6)[Gal(b1-3)]GalNAc", "summary_of_the_method": "as §1"}, "[24]": {"molecular_target": "GalNAc(b1-3)Gal(a1-4)Gal(b1-4)GlcNAc(b1-3)Gal(b1-4)Glc", "summary_of_the_method": "as §1"}, "[25]": {"molecular_target": "GalNAc(b1-3)GalNAc", "summary_of_the_method": "as §1"}, "[26]": {"molecular_target": "GalNAc3S(b1-4)[Fuc(a1-3)]GlcNAc", "summary_of_the_method": "as §1"}, "[27]": {"molecular_target": "Glc(a1-6)Glc(a1-6)Glc(a1-6)Glc", "summary_of_the_method": "as §1"}, "[28]": {"molecular_target": "Glc(b1-4)Glc", "summary_of_the_method": "as §1"}, "[29]": {"molecular_target": "GlcA(b1-6)Gal", "summary_of_the_method": "as §1"}, "[30]": {"molecular_target": "GlcNAc(b1-3)Gal(b1-4)GlcNAc(b1-2)[GlcNAc(b1-3)Gal(b1-4)GlcNAc(b1-6)]Man(a1-6)[GlcNAc(b1-3)Gal(b1-4)GlcNAc(b1-2)Man(a1-3)]Man(b1-4)GlcNAc(b1-4)GlcNAc", "summary_of_the_method": "as §1"}},
  "note": "The sample as a whole holds a higher share of the strongest signals than the screen did.",
  "data": [
    {"binder": "MpAFP NterminalRI GFP (Marinomonas primoryensis) (protein) MSDNQFPFATLGNAIGFITKLDGSVTVQSIDGQERVLKLGDPIFFGETVLTGGSGSVTIAFVDGTDVVIGGDSIVEMTDEIYNTGDNEDLVADSSSEIDALQNAILAGDDPTLIQDAPAAGNTLADQQRVDVSIERNDNSAQAGFGVDTQSSLPTYGYDTDNGNGGQATEREYSAPSLSRTLNQSPLLEHHHHHH", "values": [
      {"measurement": "glycan array binding signal (z-score)", "setting": "[1]", "result": -0.525},
      {"measurement": "glycan array binding signal (z-score)", "setting": "[2]", "result": -0.221},
      {"measurement": "glycan array binding signal (z-score)", "setting": "[3]", "result": 1.68},
      {"measurement": "glycan array binding signal (z-score)", "setting": "[4]", "result": -0.495},
      {"measurement": "glycan array binding signal (z-score)", "setting": "[5]", "result": -0.494},
      {"measurement": "glycan array binding signal (z-score)", "setting": "[6]", "result": -0.215},
      {"measurement": "glycan array binding signal (z-score)", "setting": "[7]", "result": 2.46},
      {"measurement": "glycan array binding signal (z-score)", "setting": "[8]", "result": -0.446},
      {"measurement": "glycan array binding signal (z-score)", "setting": "[9]", "result": -0.164},
      {"measurement": "glycan array binding signal (z-score)", "setting": "[10]", "result": -0.228},
      {"measurement": "glycan array binding signal (z-score)", "setting": "[11]", "result": -0.422},
      {"measurement": "glycan array binding signal (z-score)", "setting": "[12]", "result": -0.119},
      {"measurement": "glycan array binding signal (z-score)", "setting": "[13]", "result": -0.305},
      {"measurement": "glycan array binding signal (z-score)", "setting": "[14]", "result": -0.424},
      {"measurement": "glycan array binding signal (z-score)", "setting": "[15]", "result": -0.473},
      {"measurement": "glycan array binding signal (z-score)", "setting": "[16]", "result": -0.565},
      {"measurement": "glycan array binding signal (z-score)", "setting": "[17]", "result": -0.412},
      {"measurement": "glycan array binding signal (z-score)", "setting": "[18]", "result": 4.16},
      {"measurement": "glycan array binding signal (z-score)", "setting": "[19]", "result": 0.649},
      {"measurement": "glycan array binding signal (z-score)", "setting": "[20]", "result": 2.76},
      {"measurement": "glycan array binding signal (z-score)", "setting": "[21]", "result": -0.081},
      {"measurement": "glycan array binding signal (z-score)", "setting": "[22]", "result": -0.473},
      {"measurement": "glycan array binding signal (z-score)", "setting": "[23]", "result": 0.083},
      {"measurement": "glycan array binding signal (z-score)", "setting": "[24]", "result": -0.509},
      {"measurement": "glycan array binding signal (z-score)", "setting": "[25]", "result": -0.576},
      {"measurement": "glycan array binding signal (z-score)", "setting": "[26]", "result": -0.39},
      {"measurement": "glycan array binding signal (z-score)", "setting": "[27]", "result": -0.16},
      {"measurement": "glycan array binding signal (z-score)", "setting": "[28]", "result": 0.784},
      {"measurement": "glycan array binding signal (z-score)", "setting": "[29]", "result": -0.407},
      {"measurement": "glycan array binding signal (z-score)", "setting": "[30]", "result": 6.32}
    ]}
  ]
}
